# Assay results published in PubChem BioAssay (NCATS).
# Records with an inconclusive call do not appear. Active and inactive are the calls of the source. Calls come from the whole dose curve; as a rule, active = well fitted curve in the direction sought with a large enough effect; inconclusive = small, poorly fitted or top-dose-only effect, or another doubt; inactive = no such curve, though single readings can be large; an effect the other way counts as inactive or inconclusive.
# Tests used:
# [1] = qHTS of pediatric cancer cell lines to identify multiple opportunities for drug repurposing: Primary screen for SJ-GBM2 cells (AID 1347091)
# How it was run: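 Eight- or eleven-point concentration series, 48 h treatment at 37 degrees C in growth media; readout CellTiter-Glo luminescence. Potency and efficacy were taken from the concentration-response curves.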
# [2] = qHTS of pediatric cancer cell lines to identify multiple opportunities for drug repurposing: Primary screen for A673 cells (AID 1347092); note: nearly all actives have a fitted effect of over 45% in size
# How it was run: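 Luminescence from CellTiter-Glo, taken after 15 min at room temperature, served as the proxy for metabolically active cells following 48 h treatment. Both potency and efficacy were taken from curves fitted to the titration data.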
# [3] = qHTS of pediatric cancer cell lines to identify multiple opportunities for drug repurposing: Primary screen for SK-N-MC cells (AID 1347093)
# How it was run: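 Metabolically active cells were quantified by ATP-dependent luminescence (CellTiter-Glo, 15 min at room temperature) following 48 h treatment. Cells had been plated at 500-1,000 per well and settled for 5 h beforehand.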
# [4] = qHTS of pediatric cancer cell lines to identify multiple opportunities for drug repurposing: Primary screen for BT-37 cells (AID 1347094)
# How it was run: (§1)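 Phenotypic viability qHTS, 48 h compound exposure, CellTiter-Glo luminescence read-out; multi-concentration dosing so that potency and efficacy derive directly from the primary screen's curves.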
# [5] = qHTS of pediatric cancer cell lines to identify multiple opportunities for drug repurposing: Primary screen for NB-EBc1 cells (AID 1347095)
# How it was run: as §1
# [6] = qHTS of pediatric cancer cell lines to identify multiple opportunities for drug repurposing: Primary screen for U-2 OS cells (AID 1347096); note: nearly all actives have a fitted effect of over 50% in size
# How it was run: (§2)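 Cells (500-1,000/well) in growth media were settled 5 h at 37 degrees C, then given compounds for 48 h. Viability was read as CellTiter-Glo luminescence. Primary runs used MIPE at 11 points (0.78 nM-46 µM) and NPC at 8 points (0.59 nM-46 µM); follow-ups used 11 points.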
# [7] = qHTS of pediatric cancer cell lines to identify multiple opportunities for drug repurposing: Primary screen for Saos-2 cells (AID 1347097); note: nearly all actives have a fitted effect of over 40% in size
# How it was run: as §1
# [8] = qHTS of pediatric cancer cell lines to identify multiple opportunities for drug repurposing: Primary screen for NB1643 cells (AID 1347099); note: nearly all actives have a fitted effect of over 50% in size
# How it was run: as §1
# [9] = qHTS of pediatric cancer cell lines to identify multiple opportunities for drug repurposing: Primary screen for SK-N-SH cells (AID 1347098); note: nearly all actives have a fitted effect of over 65% in size
# How it was run: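 Cells (500-1,000/well) rested 5 h, then received compounds for 48 h; metabolically active cells were measured by CellTiter-Glo luminescence. Final concentrations spanned up to 46 µM (MIPE, 11-point) or 0.59 nM-46 µM (NPC, 8-point) in primary screens, 11-point in follow-ups.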
# [10] = qHTS of pediatric cancer cell lines to identify multiple opportunities for drug repurposing: Primary screen for LAN-5 cells (AID 1347100)
# How it was run: as §2
# Potency is the fitted concentration of half-maximal effect.
SMILES,Potency [1],Potency [2],Potency [3],Potency [4],Potency [5],Potency [6],Potency [7],Potency [8],Potency [9],Potency [10]
Oc1ccc(-c2ccc(-c3cc(Nc4cccc(CNC5CC5)c4)n[nH]3)cc2)c(O)c1,1.48 µM (active),0.935 µM (active),0.372 µM (active),5.44 µM (active),2.96 µM (active),5.9 µM (active),5.9 µM (active),inactive,,
C[N+]1(C)[C@@H]2C[C@@H](OC(=O)C(O)(c3cccs3)c3cccs3)C[C@H]1[C@@H]1O[C@@H]12,inactive,inactive,inactive,inactive,inactive,inactive,,,inactive,
O=C(O)C=Cc1ccc(Cn2ccnc2)cc1,inactive,inactive,inactive,inactive,inactive,inactive,inactive,inactive,inactive,inactive
C[C@@]12C(=O)OC(=O)[C@@]1(C)C1CCC2O1,2.09 µM (active),4.69 µM (active),2.35 µM (active),2.17 µM (active),2.35 µM (active),inactive,2.96 µM (active),1.48 µM (active),3.83 µM (active),2.35 µM (active)
CC(C)(C)[N+]([O-])=Cc1ccc(S(=O)(=O)O)cc1S(=O)(=O)O,inactive,inactive,inactive,inactive,inactive,inactive,inactive,,inactive,inactive
CC(C)OC(=O)[C@H](C)N[P@](=O)(OC[C@H]1O[C@@H](n2ccc(=O)[nH]c2=O)[C@](C)(F)[C@H]1O)Oc1ccccc1,inactive,inactive,inactive,inactive,inactive,inactive,,inactive,inactive,
OC[C@H]1OC(O)C[C@@H](O)[C@H]1O (some centres undefined),inactive,inactive,inactive,inactive,inactive,inactive,inactive,,inactive,inactive
COc1ccnc2[nH]cc(C(=O)C(=O)N3CCN(C(=O)c4ccccc4)C[C@@H]3C)c12,inactive,inactive,inactive,inactive,inactive,inactive,inactive,,,inactive
CC(=O)SCC(Cc1ccccc1)C(=O)NCC(=O)OCc1ccccc1 (centres undefined),5.9 µM (active),0.59 µM (active),0.187 µM (active),0.344 µM (active),1.66 µM (active),3.72 µM (active),4.69 µM (active),,0.271 µM (active),0.296 µM (active)
COc1cc(O)c2c(c1)C1OC1C[C@H](O)[C@H](O)C(=O)C=CC[C@H](C)OC2=O (some centres undefined),8.33 µM (active),5.9 µM (active),2.35 µM (active),19.3 µM (active),5.9 µM (active),18.7 µM (active),10.5 µM (active),2.96 µM (active),6.07 µM (active),5.26 µM (active)
CO[C@@H]1[C@@H](O)[C@H](O)[C@@H](n2c3c(Cl)cccc3c3c4c(c5c6cccc(Cl)c6[nH]c5c32)C(=O)NC4=O)O[C@@H]1CO,0.166 µM (active),0.235 µM (active),0.0662 µM (active),0.273 µM (active),0.0935 µM (active),4.69 µM (active),0.296 µM (active),0.418 µM (active),1.21 µM (active),0.118 µM (active)
C=C(C)[C@@H]1CC[C@]2(C)CC[C@]3(C)[C@H](CC[C@@H]4[C@@]5(C)CC[C@H](O)C(C)(C)[C@H]5CC[C@]43C)[C@@H]12,inactive,inactive,inactive,inactive,inactive,inactive,inactive,inactive,inactive,inactive
Nc1nc2c(c(=O)[nH]1)N(C=O)[C@H](CNc1ccc(C(=O)N[C@@H](CCC(=O)O)C(=O)O)cc1)CN2,inactive,7.43 µM (active),inactive,9.68 µM (active),inactive,inactive,inactive,,inactive,10.5 µM (active)
CCCCCCCCCCCCCCCC(=O)OC[C@@H](NC(=O)C(Cl)Cl)[C@H](O)c1ccc([N+](=O)[O-])cc1,inactive,inactive,inactive,inactive,inactive,inactive,inactive,inactive,inactive,inactive
CCOC(=O)[C@H](CCc1ccccc1)N[C@@H](C)C(=O)N1[C@@H](C(=O)O)C[C@H]2CCC[C@@H]21,20.9 µM (active),9.35 µM (active),1.87 µM (active),21.7 µM (active),18.7 µM (active),18.7 µM (active),14.8 µM (active),3.32 µM (active),4.82 µM (active),13.2 µM (active)
Cn1cnc(=N)c2[nH]cnc21,1.48 µM (active),0.187 µM (active),0.0833 µM (active),1.37 µM (active),0.662 µM (active),2.35 µM (active),0.743 µM (active),0.166 µM (active),1.92 µM (active),0.418 µM (active)
NC[C@H]1O[C@H](O[C@H]2[C@@H](O)[C@@H](O[C@H]3O[C@H](CO)[C@@H](O)[C@H](N)[C@@H]3O)[C@H](N)C[C@@H]2N)[C@H](N)C[C@H]1O,inactive,inactive,inactive,inactive,inactive,inactive,inactive,,inactive,inactive
c1cncc(CN2CCC(n3ncc4c(N5CCOCC5)nc(-c5ccc6[nH]ccc6c5)nc43)CC2)c1,3.32 µM (active),11.8 µM (active),7.43 µM (active),7.69 µM (active),4.69 µM (active),inactive,,6.62 µM (active),19.2 µM (active),14.8 µM (active)
CCCCC(=O)O[C@]1(C(=O)CO)[C@@H](C)C[C@H]2[C@@H]3CCC4=CC(=O)C=C[C@]4(C)[C@@]3(F)[C@@H](O)C[C@@]21C,inactive,inactive,inactive,inactive,inactive,inactive,,inactive,inactive,inactive
Cn1cc(-c2cnn3c(N)c(Br)c([C@H]4CCCNC4)nc23)cn1,0.235 µM (active),0.059 µM (active),0.0935 µM (active),0.685 µM (active),0.264 µM (active),,1.48 µM (active),1.32 µM (active),17.1 µM (active),
CC(C=CC1=C(C)CCCC1(C)C)=CC=CC(C)=CC(=O)Nc1ccc(O)cc1,38.2 µM (active),2.7 µM (active),3.82 µM (active),17.7 µM (active),3.4 µM (active),42.9 µM (active),,17.1 µM (active),55.5 µM (active),3.4 µM (active)
FC(F)(F)c1ccc(Nc2nc3ccc(Oc4ccnc(-c5ncc(C(F)(F)F)[nH]5)c4)cc3[nH]2)cc1,16.6 µM (active),14.8 µM (active),4.18 µM (active),13.7 µM (active),20.9 µM (active),,7.43 µM (active),16.6 µM (active),5.41 µM (active),
C=CC(=O)Nc1cccc(Nc2nc(NC3CCC(N(C)C)CC3)nc3c2ncn3C(C)C)c1 (centres undefined),0.235 µM (active),0.0118 µM (active),0.0042 µM (active),0.0968 µM (active),0.166 µM (active),,0.833 µM (active),0.0332 µM (active),0.136 µM (active),0.0148 µM (active)
COc1ccc(S(=O)(=O)Nc2cccnc2Nc2ccc(O)cc2)cc1,0.0235 µM (active),0.235 µM (active),0.296 µM (active),0.344 µM (active),0.0166 µM (active),,0.235 µM (active),inactive,,0.0469 µM (active)
FC(F)c1nc2ccccc2n1-c1nc(N2CCOCC2)nc(N2CCOCC2)n1,0.0743 µM (active),1.18 µM (active),0.059 µM (active),1.09 µM (active),0.662 µM (active),,0.526 µM (active),1.48 µM (active),,1.18 µM (active)
CCc1nc(-c2cccc(C)c2)c(-c2ccnc(NC(=O)c3ccccc3)c2)s1,18.7 µM (active),23.5 µM (active),29.6 µM (active),27.3 µM (active),20.9 µM (active),,16.6 µM (active),18.7 µM (active),inactive,
N#CNC(=NCCCCCCOc1ccc(Cl)cc1)Nc1ccncc1,0.001 µM (active),0.0023 µM (active),0.0033 µM (active),0.0039 µM (active),0.001 µM (active),0.0187 µM (active),,0.0074 µM (active),0.0607 µM (active),0.001 µM (active)
O=C1NC(=O)[C@@H](c2cn3c4c(cccc24)CCC3)[C@H]1c1c[nH]c2ccccc12,0.0833 µM (active),0.235 µM (active),0.0469 µM (active),2.17 µM (active),0.0469 µM (active),,0.148 µM (active),,inactive,0.332 µM (active)
